Here are results for eight molecules from PubChem BioAssay (NCATS).

A short description of test [1]: AP1 Signaling Pathway (AID 357).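 Note: ME-180 reporter cells stimulated with EGF at its EC50 level; % is set by controls: 0 for no effect and ±100 for the full control effect.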 The note with it: ME-180 AP-1-bla reporter, EGF-induced, beta-lactamase ratio, 5 h; at 17.2 µM (top of the series) unless noted. Put shortly:
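Cells are seeded overnight, exposed to compound titrations and an EC50 level of EGF for 5 hours at 37 °C, then loaded with CCF4 dye for 2.5 hours. Beta-lactamase activity under the AP-1 element is read as a blue/green ratio.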

Test [2] addresses Cytochrome P450 1A2 (Homo sapiens) (UniProt P05177). Briefly: p450-cyp1a2 (AID 410; calls by dose curve; note: potency is the fitted concentration of half-maximal effect). An outline of the steps:
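O-Demethylation of luciferin 6' methyl ether by human CYP1A2 is monitored as luciferase luminescence. Substrate sits at Km (100uM); enzyme is 20nM. Values are scaled to 57 uM furafylline as maximal inhibition.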

Test [3] can be described thus: Stat Signaling Pathway (AID 446).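 Note: ME-180 cervical cancer cells given 40 pM IL-6 alongside compound; SIE-controlled beta-lactamase reporter measured as 460/530 nm FRET emission ratio; % is set by controls: 0 for no effect and ±100 for the full control effect.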 The note with it: ME-180 (cervical carcinoma) SIE beta-lactamase reporter, IL-6 stimulated, 5 h; at 17.2 µM (top of the series) unless noted. Put shortly:
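Normalization used AC90 stimulation (300 pM IL-6) and AC90 inhibition (125 nM pan-JAK inhibitor at 40 pM IL-6). The underlying signal is SIE-driven beta-lactamase in ME-180 cells after 5 h IL-6 exposure with compound.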

Test [4] concerns the target Glucocorticoid receptor (Homo sapiens) (UniProt P04150). Briefly: GR-GFP Redistribution (AID 450;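 active = compounds whose dose series gives a full or clear partial fitted curve of increased nuclear translocation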; note: potency is the fitted concentration of half-maximal effect).
The target is the same in test [5]. Briefly: GR-EFC Redistribution (AID 451; calls by dose curve; note: potency is the fitted concentration of half-maximal effect). The note with it: CHO-K1 GR-EFC translocation, beta-gal luminescence, 2 h. Put shortly: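 CHO-K1 cells expressing nuclear EA and GR-ED fragments of b-gal; compounds titrated up to 46 uM final, 2 h at 37 C. GR nuclear translocation read as complemented b-gal luminescence after 1 h RT detection.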
The target of test [6] is 3',5'-cyclic-AMP phosphodiesterase 4B (Homo sapiens) (UniProt Q07343). Briefly: qHTS Assay for Inhibitors of PDE-IV (AID 607; active = well fitted activation curve with a large enough effect in the main read-out, with a control signal flat, not every such curve was filed as active; note: % of control where 0% means no effect). Put shortly:
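HEK293 ACTOne cells with CNG channel (1000/well), endogenous PDE4; membrane potential dye, compounds up to 22.9 uM final. Fluorescence Ex 535/Em 590; RO 20-1724 (100 uM final) as reference.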
For orientation: qHTS replaces the single test concentration by a dilution series.

In test [7] the target is Guanine nucleotide-binding protein G(i) subunit alpha-1 (Homo sapiens) (UniProt P63096). Briefly: qHTS Assay for Inhibitors of RGS12 GoLoco Motif Activity (Green Fluorophore) (AID 879; active = well fitted curve in the direction sought with a large enough effect; an effect the other way counts as inactive or inconclusive;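 note: 0% = labeled peptide with Gαi1 and full inhibition = labeled peptide alone without protein; negative values mean loss of peptide binding seen as reduced polarization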). An outline of the steps:
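A drop in FITC polarization marked displacement of the FITC-tagged RGS12 GoLoco peptide (10 nM) from Gαi1 (50 nM). Compounds were incubated 10 min at room temperature in Tris pH 7.5 buffer containing 150 mM NaCl, 0.1 mM GDP and 0.05% NP40; unlabeled peptide titration served as control.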

The target of test [8] is Cytochrome P450 3A4 (Homo sapiens) (UniProt P08684). Briefly: qHTS Assay for Activators of Cytochrome P450 3A4 (AID 885; active = well fitted curve in the direction sought with a large enough effect; an effect the other way counts as inactive or inconclusive; note: nearly all actives have a fitted effect of over 65% in size). Put shortly: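 Human CYP3A4 dealkylates Luciferin-PPXE to luciferin, which luciferase detection converts to light. Substrate was at its KM (25uM), buffer 200mM KPO4, reaction 60 min at RT.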
Sequence of Cytochrome P450 3A4 (Homo sapiens) (P08684 whole entry, looked up): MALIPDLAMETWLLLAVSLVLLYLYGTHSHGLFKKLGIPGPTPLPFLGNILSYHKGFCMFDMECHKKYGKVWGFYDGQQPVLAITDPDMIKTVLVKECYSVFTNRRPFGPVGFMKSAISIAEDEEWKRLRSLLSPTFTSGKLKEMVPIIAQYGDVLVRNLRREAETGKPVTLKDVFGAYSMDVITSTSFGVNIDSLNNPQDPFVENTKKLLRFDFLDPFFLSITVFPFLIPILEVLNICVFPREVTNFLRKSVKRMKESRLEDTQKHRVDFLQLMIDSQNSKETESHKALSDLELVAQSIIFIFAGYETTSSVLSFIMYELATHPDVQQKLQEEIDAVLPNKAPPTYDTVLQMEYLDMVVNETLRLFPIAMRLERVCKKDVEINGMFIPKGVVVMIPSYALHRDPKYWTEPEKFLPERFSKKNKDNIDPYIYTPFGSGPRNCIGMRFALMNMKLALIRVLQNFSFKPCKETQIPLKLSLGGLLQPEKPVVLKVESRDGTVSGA
Test [9] concerns the target Muscarinic acetylcholine receptor M1 (Rattus norvegicus) (UniProt P08482). Briefly: qHTS Assay for Antagonists of Acetylcholine Muscarinic M1 Receptor: Measurement of IP-One Response (AID 944; active = well fitted curve in the direction sought with a large enough effect; an effect the other way counts as inactive or inconclusive; note: nearly all actives have a fitted effect of over 75% in size). Put shortly: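 Antagonist mode with rat M1 receptor transfected into CHO cells. Compound is added first for 10 min, carbachol at its EC80 follows for 30 min, and lysis reagents then allow TR-FRET detection of accumulated IP1.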

The target of test [10] is Pyruvate kinase (Leishmania mexicana) (UniProt Q27686). Briefly: qHTS Validation Assay for Inhibitors of Leishmania Mexicana Pyruvate Kinase (AID 945; active = well fitted curve in the direction sought with a large enough effect; an effect the other way counts as inactive or inconclusive;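 note: 0% = DMSO only neutral control wells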). Put shortly:
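LmPYK E451W 0.2 nM; 0.5 mM PEP, 0.1 mM ADP, 7 mM MgCl2, 50 mM KCl, imidazole pH 7.2, 0.01% Tween 20, 0.05% BSA; 1 h RT; PKLight luminescence; DMSO-normalized.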

For test [11], the target named is Pyruvate kinase PKM (Homo sapiens) (UniProt P14618). Briefly: qHTS Assay for Activators of Human Muscle Pyruvate Kinase (AID 954; active = well fitted curve in the direction sought with a large enough effect, not every such curve was filed as active;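 note: 0% = uninhibited enzyme and -100% = no enzyme or full thiadiazolimine inhibition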). An outline of the steps:
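Compound pinned into substrate mix (0.5 mM PEP, 0.1 mM ADP), then 0.1 nM PKM2 added; 1 h, RT. Stop/detection luciferase reagent added, luminescence read. Normalized to no-inhibition and no-enzyme or reference-inhibitor controls.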

Test [12] concerns the target Alpha-galactosidase A (Homo sapiens) (UniProt P06280). Briefly: Counterscreen for Glucocerebrosidase Inhibitors: qHTS Assay for Human alpha-Galactosidase at pH 4.5 (AID 992; active = well fitted curve in the direction sought with a large enough effect; an effect the other way counts as inactive or inconclusive; note: 0% is about no effect). An outline of the steps: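 Steps: enzyme (2 nM final), then compound across 0.7 nM to 77 uM, then 80 uM fluorogenic galactopyranoside substrate; incubate 20 min at room temperature; quench at pH 10; measure fluorescence at 365/440 nm.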
For orientation: A counterscreen serves to expose hits that act by an unwanted route or on another target.

Test [13] has as its target alpha-glucosidase (Oryza sativa, rice) (UniProt Q653V4). Briefly: Counterscreen for Glucocerebrosidase Inhibitors: qHTS Assay for Rice alpha-Glucosidase at pH 5.0 (AID 997; active = well fitted curve in the direction sought with a large enough effect; an effect the other way counts as inactive or inconclusive;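 note: 0% = full activity with enzyme and -100% = basal without enzyme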). Put shortly:
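Endpoint fluorogenic assay at pH 5.0: compounds (0.7 nM to 77 uM) titrated against 4 nM rice enzyme and 400 uM 4-MU-alpha-glucoside for 20 min at room temperature; NaOH/glycine stop, read ex 365/em 440 nm, Hill-fitted AC50.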

A short description of test [14]: NFAT Signaling Pathway (AID 444).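 Note: carbachol stimulus at about its EC50 of 1 µM final; % is set by controls: 0 for no effect and ±100 for the full control effect.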 The settings on record: Jurkat NFAT-bla M1, carbachol, beta-lactamase ratio, 5 h; at 17.2 µM (top of the series) unless noted. Put shortly: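 Jurkat cells with NFAT-driven β-lactamase reporter and co-expressed M1 receptor, stimulated with carbachol (final 1 uM, ~EC50), compound titration, 5 h at 37 °C. CCF4 loaded 1 h at RT; 460/530 nm ratio gave %activity and AC50.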

Test [15] concerns the target Mitogen-activated protein kinase 10 (Mus musculus) (UniProt Q61831). Briefly: JNK3 AlphaScreen Assay (AID 530).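 Note: kinase came from lysate of stimulated human HepG2 cells; signal reports phosphorylation of biotinylated GST-cJun 1-79 at Ser73 with 10 µM ATP; % is set by controls: 0 for no effect and ±100 for the full control effect.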 Put shortly: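 Activity was read by AlphaScreen after JNK3-containing HepG2 lysate (cytokine pre-activated) phosphorylated biotinylated GST-cJun with 10 uM ATP at room temperature. Phospho-Ser73 cJun antibody with Protein-A acceptor beads provided detection.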
On the technique in general: Bead proximity is the source of the signal in Alpha formats.

For test [16], the target named is Cytochrome P450 2C19 (Homo sapiens) (UniProt P33261). Briefly: qHTS Assay for Inhibitors and Substrates of Cytochrome P450 2C19 (AID 899; active = well fitted curve in the direction sought with a large enough effect; an effect the other way counts as inactive or inconclusive; note: nearly all actives have a fitted effect of over 60% in size; note: potency is the fitted concentration of half-maximal effect). An outline of the steps:
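5 nM human CYP2C19 with 10uM Luciferin-H EGE (at KM) in 50mM KPO4, compound preincubated 10 min at 37C, then NADPH regeneration for 60 min at 37C. Luciferin read by luminescence after detection reagent; normalized to 57uM ketoconazole as full inhibition.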

The target in test [17] is Cytochrome P450 3A4 (Homo sapiens) (UniProt P08684). Briefly: qHTS Assay for Inhibitors and Substrates of Cytochrome P450 3A4 (AID 884; active = well fitted curve in the direction sought with a large enough effect; an effect the other way counts as inactive or inconclusive; note: % is set by controls: 0 for no effect and ±100 for the full control effect; nearly all actives have a fitted effect of over 50% in size). An outline of the steps:
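Luminescent readout of luciferin produced by CYP3A4 (20 nM) dealkylation of Luciferin-PPXE, 25 uM (its KM). NADPH-driven reaction ran 60 min at RT after 10 min compound preincubation; data scaled to 57 uM ketoconazole as 100% inhibition.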

Test [18] has as its target Cytochrome P450 2C9 (Homo sapiens) (UniProt P11712). Briefly: qHTS Assay for Inhibitors and Substrates of Cytochrome P450 2C9 (AID 883; active = well fitted curve in the direction sought with a large enough effect; an effect the other way counts as inactive or inconclusive; note: % is set by controls: 0 for no effect and ±100 for the full control effect; nearly all actives have a fitted effect of over 60% in size). Put shortly: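 Human CYP2C9 (10nM) with Luciferin-H at 100uM (its KM) in 25mM KPO4; compound preincubated 10 min at 37C, then NADPH regeneration for 60 min at 37C. Luciferin read by luminescence after detection reagent; normalized to 57uM sulphaphenazole as full inhibition.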

Test [19] addresses Cytochrome P450 2D6 (Homo sapiens) (UniProt P10635). Briefly: qHTS Assay for Inhibitors and Substrates of Cytochrome P450 2D6 (AID 891; active = well fitted curve in the direction sought with a large enough effect; an effect the other way counts as inactive or inconclusive; note: potency is the fitted concentration of half-maximal effect; nearly all actives have a fitted effect of over 60% in size). Put shortly:
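Luminescent read-out of luciferin formed by 5 nM human CYP2D6 demethylating 30 uM Luciferin-ME EGE (Km level) over 60 min at room temperature after NADPH regeneration addition. Data normalized to full inhibition by 1.43 uM quinidine.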

Structures are written as SMILES. Unmarked numbers belong to inactive results. Inconclusive results are not listed. Active and inactive are the calls of the source. Unless noted, calls come from the whole dose curve; as a rule, active = well fitted curve in either direction with a large enough effect (not every such curve was filed as active); inconclusive = small, poorly fitted or top-dose-only effect, or another doubt; inactive = flat fitted curve, though single readings scatter.

Sequence of Glucocorticoid receptor (Homo sapiens) (P04150 whole entry, looked up, the tested form may be a part): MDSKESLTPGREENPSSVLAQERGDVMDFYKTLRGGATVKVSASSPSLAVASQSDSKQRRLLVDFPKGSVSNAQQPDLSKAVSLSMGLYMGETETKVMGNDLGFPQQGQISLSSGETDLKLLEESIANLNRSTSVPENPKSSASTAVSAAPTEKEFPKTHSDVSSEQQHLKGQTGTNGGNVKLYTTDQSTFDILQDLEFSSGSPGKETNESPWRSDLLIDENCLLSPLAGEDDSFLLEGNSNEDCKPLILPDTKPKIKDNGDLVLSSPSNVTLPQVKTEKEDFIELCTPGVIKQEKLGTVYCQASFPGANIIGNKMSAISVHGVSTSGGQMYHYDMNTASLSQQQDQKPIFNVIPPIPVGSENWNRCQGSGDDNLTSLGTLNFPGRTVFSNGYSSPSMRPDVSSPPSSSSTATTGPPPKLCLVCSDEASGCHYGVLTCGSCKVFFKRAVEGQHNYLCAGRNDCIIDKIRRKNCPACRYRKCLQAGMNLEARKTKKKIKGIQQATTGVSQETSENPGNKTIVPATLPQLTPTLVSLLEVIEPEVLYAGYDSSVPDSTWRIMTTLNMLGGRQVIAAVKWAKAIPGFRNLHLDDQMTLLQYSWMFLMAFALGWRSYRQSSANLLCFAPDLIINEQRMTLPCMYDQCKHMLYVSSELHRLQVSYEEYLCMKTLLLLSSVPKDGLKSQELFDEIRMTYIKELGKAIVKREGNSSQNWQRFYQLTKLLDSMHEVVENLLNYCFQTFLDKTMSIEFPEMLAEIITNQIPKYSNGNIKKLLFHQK
Sequence of 3',5'-cyclic-AMP phosphodiesterase 4B (Homo sapiens) (Q07343 whole entry, looked up): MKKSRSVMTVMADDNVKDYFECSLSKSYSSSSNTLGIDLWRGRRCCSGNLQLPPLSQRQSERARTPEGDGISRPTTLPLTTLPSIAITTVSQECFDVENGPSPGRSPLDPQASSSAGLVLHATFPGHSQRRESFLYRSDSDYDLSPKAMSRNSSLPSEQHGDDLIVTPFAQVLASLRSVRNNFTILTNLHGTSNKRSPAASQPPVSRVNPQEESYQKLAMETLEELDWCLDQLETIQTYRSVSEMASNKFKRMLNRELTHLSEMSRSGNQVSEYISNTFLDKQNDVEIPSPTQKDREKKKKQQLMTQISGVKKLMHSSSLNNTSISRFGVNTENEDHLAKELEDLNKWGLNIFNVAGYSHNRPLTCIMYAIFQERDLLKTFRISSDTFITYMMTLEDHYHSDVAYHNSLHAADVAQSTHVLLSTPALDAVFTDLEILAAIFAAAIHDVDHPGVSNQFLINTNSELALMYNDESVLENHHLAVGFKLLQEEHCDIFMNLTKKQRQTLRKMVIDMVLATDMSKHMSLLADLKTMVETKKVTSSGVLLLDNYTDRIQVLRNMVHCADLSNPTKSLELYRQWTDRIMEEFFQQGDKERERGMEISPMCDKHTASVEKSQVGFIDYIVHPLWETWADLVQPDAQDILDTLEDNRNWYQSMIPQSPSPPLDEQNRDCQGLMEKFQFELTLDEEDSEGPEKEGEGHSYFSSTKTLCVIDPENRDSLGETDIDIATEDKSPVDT
Sequence of Cytochrome P450 1A2 (Homo sapiens) (P05177 whole entry, looked up): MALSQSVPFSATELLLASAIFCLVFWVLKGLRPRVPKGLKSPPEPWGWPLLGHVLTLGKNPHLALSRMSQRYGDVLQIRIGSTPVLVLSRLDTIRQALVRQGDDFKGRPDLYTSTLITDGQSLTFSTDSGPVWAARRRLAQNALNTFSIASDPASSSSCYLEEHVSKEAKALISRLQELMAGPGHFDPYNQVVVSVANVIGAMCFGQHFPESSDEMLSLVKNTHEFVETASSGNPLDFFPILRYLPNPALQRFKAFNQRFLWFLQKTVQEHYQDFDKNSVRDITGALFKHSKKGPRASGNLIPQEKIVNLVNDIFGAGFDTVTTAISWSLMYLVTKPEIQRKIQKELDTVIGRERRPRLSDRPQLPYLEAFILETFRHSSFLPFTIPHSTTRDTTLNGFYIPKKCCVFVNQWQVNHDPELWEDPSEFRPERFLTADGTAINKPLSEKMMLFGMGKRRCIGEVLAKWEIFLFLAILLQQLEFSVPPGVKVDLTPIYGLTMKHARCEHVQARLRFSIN
Sequence of Pyruvate kinase (Leishmania mexicana) (Q27686 2-499 E452W): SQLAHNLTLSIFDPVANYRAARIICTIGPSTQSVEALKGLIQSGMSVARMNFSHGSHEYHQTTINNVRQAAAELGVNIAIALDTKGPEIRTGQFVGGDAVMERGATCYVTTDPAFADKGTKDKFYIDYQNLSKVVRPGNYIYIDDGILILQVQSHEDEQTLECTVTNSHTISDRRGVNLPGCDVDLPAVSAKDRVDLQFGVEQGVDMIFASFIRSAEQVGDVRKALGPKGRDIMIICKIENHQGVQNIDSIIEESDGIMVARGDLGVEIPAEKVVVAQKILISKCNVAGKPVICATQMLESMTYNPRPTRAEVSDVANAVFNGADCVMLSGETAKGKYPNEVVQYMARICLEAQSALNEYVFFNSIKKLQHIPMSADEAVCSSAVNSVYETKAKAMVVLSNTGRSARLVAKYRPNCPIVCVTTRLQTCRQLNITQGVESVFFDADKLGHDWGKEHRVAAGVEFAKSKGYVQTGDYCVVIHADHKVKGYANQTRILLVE
Sequence of Cytochrome P450 2C19 (Homo sapiens) (P33261 whole entry, looked up): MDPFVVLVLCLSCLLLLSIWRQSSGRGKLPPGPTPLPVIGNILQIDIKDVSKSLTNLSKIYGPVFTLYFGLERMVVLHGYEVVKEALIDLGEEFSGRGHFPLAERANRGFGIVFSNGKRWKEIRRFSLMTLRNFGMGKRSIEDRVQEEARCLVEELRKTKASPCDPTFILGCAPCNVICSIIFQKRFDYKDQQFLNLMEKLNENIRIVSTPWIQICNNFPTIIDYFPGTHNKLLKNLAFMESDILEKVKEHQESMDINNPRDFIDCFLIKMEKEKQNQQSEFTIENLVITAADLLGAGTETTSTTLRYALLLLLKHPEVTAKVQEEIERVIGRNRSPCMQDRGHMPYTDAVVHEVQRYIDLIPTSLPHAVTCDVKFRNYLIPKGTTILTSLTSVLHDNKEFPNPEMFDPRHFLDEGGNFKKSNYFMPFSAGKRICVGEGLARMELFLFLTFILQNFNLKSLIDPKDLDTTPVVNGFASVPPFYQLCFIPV
Sequence of Pyruvate kinase PKM (Homo sapiens) (P14618 whole entry, looked up): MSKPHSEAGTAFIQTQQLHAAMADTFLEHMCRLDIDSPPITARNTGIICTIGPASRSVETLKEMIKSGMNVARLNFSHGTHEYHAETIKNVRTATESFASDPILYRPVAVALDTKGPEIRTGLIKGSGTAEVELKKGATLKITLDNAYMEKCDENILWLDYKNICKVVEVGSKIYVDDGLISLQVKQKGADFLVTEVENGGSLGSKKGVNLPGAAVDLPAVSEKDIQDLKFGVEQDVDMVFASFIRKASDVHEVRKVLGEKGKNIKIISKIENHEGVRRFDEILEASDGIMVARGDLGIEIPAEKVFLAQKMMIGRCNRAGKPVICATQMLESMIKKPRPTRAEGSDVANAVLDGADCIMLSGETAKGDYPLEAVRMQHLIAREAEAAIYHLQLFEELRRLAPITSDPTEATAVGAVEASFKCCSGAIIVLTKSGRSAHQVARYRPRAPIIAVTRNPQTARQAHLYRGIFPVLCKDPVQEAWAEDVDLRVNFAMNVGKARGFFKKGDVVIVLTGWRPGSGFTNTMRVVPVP
Sequence of Guanine nucleotide-binding protein G(i) subunit alpha-1 (Homo sapiens) (P63096 whole entry, looked up): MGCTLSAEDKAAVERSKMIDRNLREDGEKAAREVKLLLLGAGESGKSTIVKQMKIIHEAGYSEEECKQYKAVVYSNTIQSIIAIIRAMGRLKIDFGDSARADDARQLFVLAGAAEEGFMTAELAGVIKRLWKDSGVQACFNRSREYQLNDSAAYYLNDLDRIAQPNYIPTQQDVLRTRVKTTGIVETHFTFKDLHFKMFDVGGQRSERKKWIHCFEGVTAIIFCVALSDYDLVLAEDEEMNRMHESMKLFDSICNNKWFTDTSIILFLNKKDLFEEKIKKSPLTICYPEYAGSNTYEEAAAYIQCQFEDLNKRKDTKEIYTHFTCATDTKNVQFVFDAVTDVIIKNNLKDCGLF
Sequence of Alpha-galactosidase A (Homo sapiens) (P06280 whole entry, looked up): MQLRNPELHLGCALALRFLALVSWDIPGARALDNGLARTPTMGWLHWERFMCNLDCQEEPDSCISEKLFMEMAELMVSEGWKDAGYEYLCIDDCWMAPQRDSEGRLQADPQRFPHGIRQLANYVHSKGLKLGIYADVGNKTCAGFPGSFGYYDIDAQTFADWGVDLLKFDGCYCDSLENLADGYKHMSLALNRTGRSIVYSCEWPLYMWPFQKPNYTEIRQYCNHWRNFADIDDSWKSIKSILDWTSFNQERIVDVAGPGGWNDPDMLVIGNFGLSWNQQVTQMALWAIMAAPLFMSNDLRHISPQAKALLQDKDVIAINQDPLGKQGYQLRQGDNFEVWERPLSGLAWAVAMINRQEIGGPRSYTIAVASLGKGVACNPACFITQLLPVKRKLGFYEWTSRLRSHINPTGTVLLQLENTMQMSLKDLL

Take `COc1cccc2c1[C@@H]1CN(CCCCn3c(=O)[nH]c4c(sc5ncc(-c6ccccc6)nc54)c3=O)C[C@H]1CO2`: in [1], the activity change, negative = inhibition was 4.55% [at 38 µM]. The Potency in test [2] is 31.6 µM (active); in [4], over 46 µM; in [5] it was over 46 µM. For the same molecule, the activity, negative = inhibition in test [3] is 22.8% [at 38 µM]. In addition, the Potency entry in test [6], in test [8], in [9] and in test [10] was “inactive” each time. Besides, the molecule was classed as inactive in [7], in test [11], in test [12] and in test [13].

In the case of `Cc1ccc(N2C(=O)C3ON(c4ccccc4)C(c4ccncc4)C3C2=O)cc1` (stereo not given), the activity change, negative = inhibition was 5.13% in test [1] and 9.45% in [14]. For the same molecule, in test [3], the activity, negative = inhibition is -10.5%.

As for `N=C1[C@@H](O)[C@]2(I)c3ccccc3N3C(=N)[C@H](O)[C@@H]4c5ccccc5N1[C@@H]4[C@@H]32`, the activity change, negative = inhibition in test [1] is 9.35% [at 7.69 µM]; in test [15], -25.9% [at 11.4 µM]. Besides, the Potency in [2] is 2.51 µM (active); in test [4], over 46 µM; in [5], over 9.22 µM; in test [16] it was 3.16 µM (active). In test [6], the Potency result was “inactive”.

Consider `COc1cc2nc(N3CC=[N+](C(=O)c4ccco4)CC3)nc(N)c2cc1OC`, for which the activity change, negative = inhibition in test [1] was -19.6% [at 38 µM]. Also, the results for the Potency in test [2], in test [4] and in test [5] were 12.6 µM (active), over 46 µM and over 46 µM, respectively. Moreover, the Potency result in test [15], in test [6], in test [17] and in test [10] was “inactive” each time. In addition, the call in test [7], in test [11], in test [12] and in test [13] was inactive.

For the molecule `COc1ccc(OCC(=O)OCCN(C)C)cc1`, the activity change, negative = inhibition in test [1] is 7.78%; in [14], 11.6%. Also, the activity, negative = inhibition in test [3] is -3.32%. In [4], the Potency is over 20.6 µM.

As to `CO[C@H]1C[C@@H]2CC[C@@H](C)[C@@](O)(O2)C(=O)C(=O)N2CCCC[C@H]2C(=O)O[C@H]([C@H](C)C[C@@H]2CC[C@@H](O)[C@H](OC)C2)CC(=O)[C@H](C)C=C(C)[C@@H](O)[C@@H](OC)C(=O)[C@H](C)C[C@H](C)C=CC=CC=C1C`, the activity change, negative = inhibition was 6.13% in test [1] and 24.7% in [14]. For the same molecule, the activity, negative = inhibition in test [3] was -28.8%.

For `CCN1CCC[C@@H]1CNC(=O)c1c(OC)ccc(I)c1O`, the activity change, negative = inhibition in test [1] is -2.43% [at 38 µM]. Besides, the Potency in test [2] was 15.8 µM (active); in [4] it was over 46 µM; in test [5], over 46 µM; in test [19], 0.199 µM (active). In test [3], the activity, negative = inhibition is -4.45% [at 38 µM]. The Potency result in [15], in [6], in [18] and in test [16] was “inactive” each time.

In the case of `CN1CCc2c(c3c(n2C)CCN(C)[C@@H]3c2cccnc2)[C@H]1c1cccnc1`, the activity change, negative = inhibition in [1] was 5.56%; in test [14], 8.24%. Besides, the activity, negative = inhibition in test [3] was 9.53%.
